CCHF vOTU inh: blocks the CCHF virus ovarian tumor domain protease; 370,000 compounds, 0.55% hits; AID 651958; inhibition, % at 11.5 µM; CCHFV vOTU protease, Pep-AMC fluorescence; note: 0% = vehicle wells with enzyme and 100% = no enzyme wells
GDH-TPI counter: inhibits GDH-TPI coupling enzymes, artifact for Mtb FBA screen; GDH-TPI coupled enzyme counterscreen, NADH absorbance; inhibition, % at 4.8 µM; 360,000 compounds, 1.2% hits; AID 588335;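 note: 0% = DMSO wells and 100% = wells lacking the enzyme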
FBA Mtb inh: inhibitors of M. tuberculosis fructose-bisphosphate aldolase. AID 588726. 360,000 compounds, 2.3% hits. purified M. tuberculosis FBA, fluorescence read-out. inhibition, % at 1 µM; in the data active = inhibition above about 27%;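 note: 0% = vehicle and 100% = reference inhibitor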
RecA intein inh: inhibitors of M. tuberculosis RecA intein splicing; AID 2221; cell-free RecA intein splicing, fluorescence; inhibition, % (test concentration not listed); 290,000 compounds, 0.75% hits; P9WHJ3; in the data active = inhibition above about 30%; inconclusive = no clear call, values can overlap the other calls;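 note: 0% = vehicle wells and 100% = reference inhibitor control wells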
Target sequence (P9WHJ3 whole entry, looked up): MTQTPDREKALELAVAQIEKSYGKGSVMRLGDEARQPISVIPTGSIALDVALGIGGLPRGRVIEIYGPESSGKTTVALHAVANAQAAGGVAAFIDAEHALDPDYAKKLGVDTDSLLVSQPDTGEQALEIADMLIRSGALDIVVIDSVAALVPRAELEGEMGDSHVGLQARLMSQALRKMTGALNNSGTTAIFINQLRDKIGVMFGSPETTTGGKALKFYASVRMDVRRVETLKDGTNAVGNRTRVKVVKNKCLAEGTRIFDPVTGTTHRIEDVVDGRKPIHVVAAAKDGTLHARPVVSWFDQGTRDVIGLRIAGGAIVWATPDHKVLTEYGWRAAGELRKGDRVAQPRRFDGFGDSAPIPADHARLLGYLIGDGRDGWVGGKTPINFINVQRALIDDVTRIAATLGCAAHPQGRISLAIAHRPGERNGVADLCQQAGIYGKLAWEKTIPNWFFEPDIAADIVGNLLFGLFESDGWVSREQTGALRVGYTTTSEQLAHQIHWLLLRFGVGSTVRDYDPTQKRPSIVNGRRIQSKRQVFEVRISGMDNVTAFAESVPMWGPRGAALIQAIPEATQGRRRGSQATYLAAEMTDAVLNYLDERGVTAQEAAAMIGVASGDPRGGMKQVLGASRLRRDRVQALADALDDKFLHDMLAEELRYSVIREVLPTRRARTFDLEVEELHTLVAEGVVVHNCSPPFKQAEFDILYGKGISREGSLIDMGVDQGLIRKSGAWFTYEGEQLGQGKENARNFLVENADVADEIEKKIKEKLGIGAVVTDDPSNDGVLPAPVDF
Mtb betalactam: beta-lactam sensitization of Mtb H37Rv | M. tuberculosis H37Rv growth with meropenem, percent inhibition | inhibition, % at 25 µM | 330,000 compounds, 0.27% hits; call rule not given here;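 note: growth measured after seven days incubation then overnight dye step; 0% = bacteria only wells and 100% = bacteria with antibiotic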
* = called active by the depositor; i = inactive; ? = inconclusive; · = no result given; + = active, no number. In the library only some 4.2% were active in any assay of this set; here they are far more common. Cut-off read from the data, not from the text of the source, unless noted: active = inhibition above about 30%; inactive = the rest.

SMILES | CCHF vOTU inh | GDH-TPI counter | FBA Mtb inh | RecA intein inh | Mtb betalactam
OCCCCNc1cccc2ccccc12 | -77 | 9 | 161* | 7 | 4
O=C(Cn1cnc2c(nnn2Cc2ccccc2F)c1=O)N1CCN(c2ccccc2)CC1 | -19 | 4 | -3 | 1 | -1
Cc1cc(C)c2cccc(N)c2n1 | -2 | 10 | 1 | 14 | 8
COC(=O)[C@H](C(C)C)N(CCc1cn(Cc2ccc(C)cc2)nn1)S(=O)(=O)c1ccccc1Br | 11 | · | · | · | ·
O=C(N/N=C/c1sc(=O)n(-c2ccccc2)c1Cl)c1ccccc1 | -1 | 31* | -4 | 2 | 4
CNC(=S)N1N=C(c2ccccc2)CC1c1ccc(OC)c(OC)c1 (stereo not given) | 7 | 20 | 0 | -1 | 1
CCCCc1cc(=O)oc2cc(C)cc(OCC(=O)N3CCC(C(=O)O)CC3)c12 | -44 | 18 | 124* | 2 | -6
CCOC(=O)CC[C@@H]1CC[C@]2(CCCN(C(=O)C(C)(C)C)C2)O1 | 2 | · | · | · | ·
Cc1[nH]c2ccccc2c1/C=N\NC(=O)c1ccco1 | 9 | 57* | -3 | -3 | -3
NC(=S)NN=Cc1ccc(-c2ccc(S(=O)(=O)Nc3ncccn3)cc2)o1 | -7 | 33* | 20 | · | -2
NC(=O)c1cc2ccc(O)cc2oc1=Nc1ccccc1 | -223 | 16 | + | i | ·
CCN(CC)c1ccc(/C=N/N2CCOCC2)cc1 | 0 | 43* | 0 | 0 | 0
CC(C)C1S/C(=N/N=C/c2ccco2)NC1=O (stereo not given) | -1 | 57* | -4 | · | 12
CCCCCCCOC(=O)c1ccc(OC(=O)c2cccnc2)cc1 | -2 | 9 | -1 | 64* | 3
O=C(CNS(=O)(=O)c1cccc2ccccc12)N1CCN(c2ncccn2)CC1 | 11 | · | · | · | ·
CCOC(=O)CSc1nc2sc3c(c2c(=O)n1-c1ccc(OC)cc1)CCN(C)C3 | 1 | 25 | 2 | 14 | 19
CCCn1c(=N)c(C(=O)NC2CCCC2)cc2c(=O)n3cccc(C)c3nc21 | -206 | 7 | + | i | -11
Cc1ccc(N/C=C(/C#N)c2ccsc2)cc1 | 0 | 22 | -2 | 5 | 92
CCOc1ccc(S(=O)(=O)N2CCCCC2)cc1NC(=O)c1cccnc1OCC | 11 | 4 | 0 | · | -1
CC(=O)N1CCC2(CC1)C(C#N)=C(N)Oc1c2sc2nc(C)cc(C)c12 | -4 | -1 | -3 | 3 | -9
COc1ccc(-c2nc(C#N)c(NCc3ccco3)o2)cc1 | -25 | -2 | 117* | 5 | 42
O=C(CNC(=O)c1ccccc1)N/N=C/c1ccc([N+](=O)[O-])s1 | 14 | 19 | -3 | -2 | 99
COc1ccc2c(c1)[nH]c1c(C)nccc12 | -94 | 7 | 151* | · | 10
Nc1ccc(-c2nc3c(Cl)cc(N)cc3[nH]2)cc1 | -132 | 45* | 197* | -4 | 29
N=c1c(C(=O)NC2CCCCC2)cc2c(=O)n3ccccc3nc2n1CC1CCCO1 (stereo not given) | -201 | 6 | + | -369 | -5
SMILES | CCHF vOTU inh | GDH-TPI counter | FBA Mtb inh | RecA intein inh | Mtb betalactam
CCN1CCCCC(NC(=O)c2ccccc2C)C1=O (stereo not given) | 18 | · | · | · | ·
Cc1cc(C(=O)OCC(=O)N2CCCC2)c2ccccc2n1 | -14 | 10 | 4 | -2 | 8
CCn1c(C)nc2cc(C(=O)N/N=C/c3ccc(OC)cc3)ccc21 | 0 | 21 | 6 | -1 | -2
O=C(NNC(=O)c1ccc([N+](=O)[O-])o1)c1ccccc1 | 9 | 16 | -3 | 39* | 100
Cc1cc(C)n(-c2ccc(C(=O)O)cc2)n1 | 3 | 0 | 3 | -1 | 0
COc1cc2c(cc1OC)[C@@H]1Cc3cc4c(cc3[C@H](C2)N1C)OCO4 | -7 | -1 | -1 | -2 | -1
COCCNC(=O)C1(C)Cc2c(-c3ccc(NC(C)=O)cc3)ccnc2O1 (stereo not given) | 15 | 4 | 12 | · | ·
Nc1c(S(=O)(=O)c2cccs2)c2nc3ccccc3nc2n1CC1CCCO1 (stereo not given) | · | 23 | 170* | · | ?
COc1ccccc1CNC(=O)c1ccc2nc3[nH]c4ccccc4c3nc2c1 | 15 | 40* | 0 | -5 | 10
C[N+]1=C(N)NC2=C3CCCCC3n3c(=O)n(-c4ccccc4)c(=O)n3C2C1 (stereo not given) | -5 | · | · | · | ·
COc1ccc2[nH]c3c(=O)n(CCCN4CCOCC4)cnc3c2c1 | -61 | 22 | 157* | 4 | 0
CCOc1ccccc1/C=C\c1nc(O)c([N+](=O)[O-])c(=O)[nH]1 | -10 | 37* | -1 | -1 | 1
C#CCOc1c(Cl)cc(C2C3=C(CCCC3=O)N(CC(=O)O)C3=C2C(=O)CCC3)cc1OC | -161 | 16 | 159* | -220 | 2
Cc1cc(=O)oc2cc(NS(=O)(=O)c3ccccc3)ccc12 | -358 | 37* | · | -55 | 2
CCC(C)NC(=O)c1cc2cc3ccc(OC)cc3nc2o1 (stereo not given) | -361 | 21 | + | -8 | 5
O=C(NC1=NC2(C=C3CCCCC3n3c(=O)n(-c4ccccc4)c(=O)n32)CN1CC1CC1)c1ccccc1 (stereo not given) | 4 | · | · | · | ·
CCN(CC)C(=O)CC[C@H]1CC[C@]2(CCCN(C3CCCCC3)C2)O1 | 1 | · | · | · | ·
COc1ccc2cc(-c3cc(C(=O)O)c4ccccc4n3)ccc2c1 | 11 | 36* | 13 | 1 | 10
CC(OC(=O)Cn1cc(C(F)(F)F)ccc1=O)C(=O)N(C)c1ccccc1 (stereo not given) | -11 | 4 | 1 | · | -8
C=CCN1C(=O)[C@H](CC(=O)NCc2cccc3ccccc23)[C@@]2(C(=O)OCC)CCCC=C12 | 11 | · | · | · | ·
Cc1cccc(S(=O)(=O)Nc2ccc(-c3nc4ccc(C)cc4s3)cc2)c1 | -20 | 24 | + | 1 | -3
Cc1ccccc1NC(=O)c1cc2c(=O)n3cccc(C)c3nc2s1 | 2 | 16 | 3 | -32 | 11
COC(=O)[C@]12C[C@H](CC(=O)NCC3CCCCC3)C(=O)N(Cc3ccc(Cl)cc3Cl)C1=C[C@H](C1CCCC1)O[C@@H]2C | 18 | · | · | · | ·
CCOc1ccc(C(=O)Nc2nnc(S(=O)(=O)N(C)Cc3ccco3)s2)cc1 | 9 | 39* | 7 | -2 | 3
COc1ccc(/C=N/NC(=O)CNC(=O)COc2ccccc2)cc1 | -2 | 8 | -2 | 1 | 9
SMILES | CCHF vOTU inh | GDH-TPI counter | FBA Mtb inh | RecA intein inh | Mtb betalactam
COc1ccc(OC)c(C(C(=O)NC2CCCCC2)N(C(=O)c2snc(C(N)=O)c2N)c2ccccc2OC)c1 (stereo not given) | -2 | 26 | 115* | 2 | 3
O=C1c2ccccc2NC(c2ccncc2)N1c1ccccn1 (stereo not given) | -80 | 3 | 54* | -21 | 2
O=C(CN(c1cccc(Br)c1)S(=O)(=O)c1ccccc1)N/N=C/c1cc([N+](=O)[O-])ccc1O | 15 | 20 | -2 | 33* | 2
CC(=O)c1ccc(NC(=O)c2cnn3ccccc23)cc1 | 1 | 36* | 2 | -5 | -8
COC(=O)C1=C(C)N(Cc2ccccc2C(F)(F)F)C(=NCc2cc(OC)c(OC)c(OC)c2)NC1c1cccc(F)c1 (stereo not given) | 22 | · | · | · | ·
CCCCOCCCNC(=O)C[C@H]1C[C@@]2(C(=O)OC)C(=C[C@H](C(C)C)O[C@@H]2C2CC2)N(Cc2ccc3c(c2)OCO3)C1=O | 14 | · | · | · | ·
O=C(CCc1ccccc1)N[C@H]1[C@H](OCc2ccccc2)CCC[C@@]12C(=O)N(Cc1ccccc1)c1ccccc12 | 7 | · | · | · | ·
COC(=O)c1ccc(-c2ccc3c(c2)[C@]2(CCC[C@@H](OCc4ccccc4)[C@@H]2NC(=O)CCc2ccccc2)C(=O)N3Cc2ccccc2)cc1 | -19 | · | · | · | ·
